# Assay results from article PMC4336329 (PLoS ONE, 2015).
# Out of some 310,000 compounds screened, about 14,000 (4.5%) showed an effect of 50% or more. Effects have a minus sign here. The list comes from a sample in which strong results are over-represented; it also holds similar structures and randomly drawn compounds.
# Biological target: human ether-à-go-go-related gene (hERG) potassium channel (human, UniProt Q12809)
# Test: primary screen, population patch clamp on CHO cells stably expressing hERG; higher = less effect of the substance
# 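Further: peak tail current of the secondary pulse compared with the same well before compound.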
# Sequence of human ether-à-go-go-related gene (hERG) potassium channel (Q12809 whole entry, looked up): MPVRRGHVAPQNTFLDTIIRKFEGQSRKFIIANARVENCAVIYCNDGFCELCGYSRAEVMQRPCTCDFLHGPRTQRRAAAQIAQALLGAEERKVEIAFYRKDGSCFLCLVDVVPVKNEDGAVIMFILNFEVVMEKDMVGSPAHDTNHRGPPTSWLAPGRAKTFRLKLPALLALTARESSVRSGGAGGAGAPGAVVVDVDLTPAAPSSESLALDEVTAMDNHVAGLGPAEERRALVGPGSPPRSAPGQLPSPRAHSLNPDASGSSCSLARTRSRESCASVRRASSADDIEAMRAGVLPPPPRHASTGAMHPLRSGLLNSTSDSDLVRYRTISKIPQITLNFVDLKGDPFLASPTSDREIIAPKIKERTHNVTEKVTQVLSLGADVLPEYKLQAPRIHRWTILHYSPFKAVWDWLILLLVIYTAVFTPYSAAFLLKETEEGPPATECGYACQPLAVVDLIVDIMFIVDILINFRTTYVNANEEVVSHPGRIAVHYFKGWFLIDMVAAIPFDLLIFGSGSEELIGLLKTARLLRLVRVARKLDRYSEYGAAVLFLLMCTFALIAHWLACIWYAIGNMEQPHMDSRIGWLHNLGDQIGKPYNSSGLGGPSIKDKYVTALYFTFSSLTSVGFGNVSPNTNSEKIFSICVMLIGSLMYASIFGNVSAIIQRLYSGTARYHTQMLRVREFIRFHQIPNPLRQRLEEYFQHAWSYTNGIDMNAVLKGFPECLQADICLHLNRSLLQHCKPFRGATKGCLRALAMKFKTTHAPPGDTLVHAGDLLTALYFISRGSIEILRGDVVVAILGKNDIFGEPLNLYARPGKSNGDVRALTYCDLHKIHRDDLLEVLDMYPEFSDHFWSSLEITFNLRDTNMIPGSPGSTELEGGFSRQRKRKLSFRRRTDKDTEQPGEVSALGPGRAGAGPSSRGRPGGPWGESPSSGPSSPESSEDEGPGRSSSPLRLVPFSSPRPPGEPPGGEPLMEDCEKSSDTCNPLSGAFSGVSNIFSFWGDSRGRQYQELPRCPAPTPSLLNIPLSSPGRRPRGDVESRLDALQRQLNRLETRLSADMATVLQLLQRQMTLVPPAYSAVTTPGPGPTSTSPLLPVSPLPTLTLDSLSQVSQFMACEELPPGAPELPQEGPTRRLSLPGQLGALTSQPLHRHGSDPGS
row,Structure (SMILES),"hERG current change (%, negative = inhibition) at 10uM"
1,Cc1ccc(N)c(N)c1,6.61%
2,COc1ccccc1Nc1c2c(nc3ccc(N)cc13)CCCC2,-72.4%
3,OCCCn1c(C2CCCN2c2nc(-c3ccc(F)cc3)cs2)nc2cc(C(F)(F)F)ccc21 (stereo not shown),-21%
4,O=C(Nc1ccc(F)cc1)C1CCCN(c2cnccn2)C1 (stereo not shown),-11.9%
5,CCOc1ccc(NC(=O)CCN2CCN(c3ccccc3F)CC2)cc1,-20.2%
6,CCN(c1ccccc1)S(=O)(=O)c1ccc(OC)c(NC(=O)Cn2cnc3c2c(=O)n(C)c(=O)n3C)c1,-66%
7,CCN(CC)CCNC(=O)C1c2ccccc2C(=O)N(C)C1c1cn(C)c2ccccc12 (stereo not shown),-19.5%
8,COc1ccc(NC(=O)CN(c2ccccc2F)S(=O)(=O)c2ccc(C)cc2)cc1,10.6%
9,CCc1ccc(NC(=O)N(CCCN2CCOCC2)Cc2cccs2)cc1,-52.8%
10,Cc1ccc(C(=O)N(C)CC(=O)Nc2cccc(F)c2)cc1S(=O)(=O)N1CCCCC1,-10.5%
11,Cc1cc(C(=O)CS(=O)(=O)c2ccc(Cl)cc2)cc(C)c1O,16.6%
12,Cc1ccc(S(=O)(=O)NC(=NC2CCCCC2)c2ccccc2)cc1,-55.2%
13,O=S(=O)(c1ccc(NC2CCCCC2)cc1)N1CCOCC1,-23.7%
14,CN(c1ccccc1)S(=O)(=O)c1cccc(NC(=O)Cn2cnc3ccccc3c2=O)c1,-48.3%
15,O=C(Nc1ccccc1)c1cc([N+](=O)[O-])ccc1N1CCNCC1,-37.8%
16,O=C(c1ccccc1)c1ccc2c(c1)OCCOCCOCCO2,-3.96%
17,O=C(CNC(=S)N(CCCN1CCOCC1)Cc1cccs1)NC1CCCC1,-19.7%
18,CCN(CC)c1ccc(C2C(C(=O)OCCOC(C)C)=C(C)NC3=C2C(=O)CCC3)cc1 (stereo not shown),-12.3%
19,CCNc1nc(NCC)nc(SCCOC(=O)Nc2ccccc2)n1,-71%
20,COc1ccc(C(=O)Nc2nc3ccc(OC)cc3s2)cc1,12.6%
21,CCn1c(CSc2nc3ccccc3s2)nnc1SCC(=O)c1ccc(Cl)cc1,6.76%
22,N#Cc1ccc(CSc2nnc3ccccn23)cc1,-0.562%
23,CC(=O)C(Sc1nnnn1-c1ccc(O)cc1)c1ccccc1 (stereo not shown),-14.3%
24,CC1CCN(C(=O)C2CCN(c3nnc(-n4cccc4)s3)CC2)CC1,-12.1%
25,CCOC(Cn1cc(C)c(=O)[nH]c1=O)OCC,-2.39%
26,COc1ccc(-n2c3c(cc(C#N)c2=O)C(=O)CCC3)cc1,29.1%

row,Structure (SMILES),"hERG current change (%, negative = inhibition) at 10uM"
1,CCOCCCNC(=S)N1C2CCC1CC(NC(=O)NC13CC4CC(CC(C4)C1)C3)C2 (stereo not shown),-8.16%
2,COc1ccc(Br)cc1-c1nc2c(c(=O)[nH]c(=O)n2Cc2ccccc2)n1C,5.42%
3,O=C(/C=C/c1ccc([N+](=O)[O-])cc1)N1CCN(S(=O)(=O)c2cccs2)CC1,-18.7%
4,O=C(C[n+]1cc(Br)cc2ccccc21)c1ccc(Cl)cc1.[Br-],-49.8%
5,O=C(Nc1cccc(-n2cnnn2)c1)C1CCCN(Cc2cccc(C(F)(F)F)c2)C1 (stereo not shown),-59.8%
6,O=c1[nH]c(C2CC2)nc2sc3c(c12)CCCC3,15.8%
7,COc1ccc(NC(=O)C(C)Sc2nnc(C3CC3)n2C2CC2)cc1 (stereo not shown),-13.3%
8,CC(=O)O/N=C(/c1nonc1N)N1CCN(c2ccc([N+](=O)[O-])cc2Cl)CC1,-33.9%
9,COc1ccc(-c2csc(N(CC3CCCO3)C(=O)c3cccs3)n2)cc1 (stereo not shown),-11.4%
10,O=[N+]([O-])c1ccc(SCCc2cc[nH+]cc2)cc1.[Cl-],-53.7%
11,CC(=O)c1cn(Cc2ccc(C#N)cc2)c2ccccc12,-19.9%
12,F[B-](F)(F)F.O=[N+]([O-])c1ccc2nc(-[n+]3c(-c4ccccc4)cc(-c4ccccc4)cc3-c3ccccc3)[nH]c2c1,-61.8%
13,CCOC(=O)C1(Cc2ccccc2)CCN(Cc2cccn2-c2cccnc2)CC1,-39%
14,COc1ccc(Cn2c(SCc3ccc(C)cc3)nc3cc(OC)c(OC)cc3c2=N)cc1Cl,14.6%
15,CCOc1ccc(-c2nc(N)ncc2Oc2cccc(OC)c2)c(O)c1,6.7%
16,CCOC(=O)c1c(NC(=O)CSc2nnc(-c3cccnc3)o2)sc(C(C)=O)c1C,-46.1%
17,CC1=C(C#N)C(=O)N(C2CCS(=O)(=O)C2)C(=O)/C1=C\c1ccco1 (stereo not shown),7.81%
18,CCn1nc(C)c(CN2CCC(C(=O)Nc3cccc(-c4cccc(Cl)c4)c3)CC2)c1C,-65%
19,Cc1ccc(NC(=O)c2sc3ncnc(N4CCN(c5ccccn5)CC4)c3c2C)c(C)c1,-48.4%
20,COc1ccc(C2C3=C(CC(C)(C)CC3=O)Oc3ncn(CCO)c(=N)c32)cc1OC (stereo not shown),-24.5%
21,COc1ccccc1N1CCN(C(=O)C2CCCN(c3ncnc4c3nc3n4CCCCC3)C2)CC1 (stereo not shown),-12.5%
22,CN1CCC(=C(c2ccccc2)c2ccc(Br)cc2)CC1.Cl,-68.3%
23,CC(=O)Nc1ccc(C(=O)OCC(=O)NCc2ccccc2)cc1,11.9%
24,N#Cc1ccccc1Cn1c(-c2cscn2)nc2ccccc21,-7.78%
25,COc1cc2nc(Nc3cccc(F)c3)nc(N)c2cc1OC.Cl,-17.7%
26,Cc1cccc(C)c1NC(=O)COC(=O)c1ccc2c(c1)OCO2,-4.84%
